Screening data from PubChem BioAssay.
KDM5B inh = Primary screen for KDM5B Histone Demethylases FDH-coupled qHTS. Lysine-specific demethylase 5B (Homo sapiens), Q9UGL1. KDM5B demethylase, FDH-coupled NADH fluorescence (FDH is formaldehyde dehydrogenase). Potency, µM (top dose mostly 57.7 µM), usual class: inhibitors. 220,000 compounds, 2.6% hits. AID 1347165, 2019; active = well fitted inhibition curve with a large enough effect; note: 0% is about no effect; nearly all actives have a fitted effect of over 70% in size
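Here, H3K4me3 peptide (12.5 µM in substrate mix) is demethylated by KDM5BΔAP, 200 nM final, after 10 min compound exposure. Formaldehyde product is coupled through FDH (0.25 U/mL in mix) to NADH fluorescence; 30-min ΔRFU feeds dose-response curves.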
* marks the source's active call; other numbers are inactive results; i = inactive. Only a selection was taken, and hits are over-represented in it overall. Potency is the fitted concentration of half-maximal effect.

SMILES	KDM5B inh
Cc1cc(F)ccc1Nc1ncncc1-c1nc(-c2ccccc2)no1	7.94µM*
CN(C)C[C@@H]1CN(S(C)(=O)=O)C[C@H]1NC(=O)c1ccsc1	i
CN(C)S(=O)(=O)c1ccc(CN)s1	i
COc1ccc(C(=O)N2CCC(N3CCCCCC3=O)CC2)cc1	i
CN(C)C(=O)N1CCc2nc(-c3ccc(Cl)cc3)nc(-c3ccccc3)c2C1	i
O=C(NCc1nnc2c(-c3nc(C4CC4)no3)cccn12)c1ccc(F)cc1	22.4µM*
COc1cc(C(=O)NC2CC2)ccc1C	i
O=C(NCc1nnc2c(-c3nc(C4CC4)no3)cccn12)c1cc(Cl)ccc1F	28.2µM*
CNC(=O)c1ccc(Cn2ccn3nc4c(c3c2=O)CCCC4)cc1	i
CCCCNC(=O)c1nnn2cc(C)[nH]c(=O)c12	i
COC(=O)CCC1CCCCC12OCCO2 (centres undefined)	i
Cc1ccc2oc(C(=O)Nc3nnc(C)s3)cc(=O)c2c1	i
Cc1ccc(C(=O)N2CCC3(CC2)Cc2ccccc2NC3=O)cc1	i
COCc1ccc2c(c1)c(OC(C)(C)C(=O)Nc1ccn(C)n1)nn2Cc1ccccc1	i
COc1cc(NC(=O)c2cc3ccccc3oc2=O)cc(OC)c1OC	i
O=C(NCc1ccc(F)cc1)c1ccc(NC(=O)C2CCCO2)cc1 (centres undefined)	i
COCCNC(=O)C(=O)NCC(c1cccnc1)N1CCN(c2ccccc2F)CC1 (centres undefined)	i
CCn1cnc2c1c(=O)n(CC(=O)NCC1(c3ccccc3)CC1)c(=O)n2Cc1ccccc1	i
CCCNC(=O)c1cccc2c1CCN2C(=O)Nc1ccc(OC)cc1	i
Cc1nn2c(c1-c1ccccc1OCc1ccccc1)N(Cc1ccc(OCC(=O)O)cc1)CCC2	i
C#CCNC(=O)c1nc(-c2ccc(Cl)cc2Cl)c2ccccn12	89.1µM*
O=C(CSc1ncnc2ccccc12)Nc1cc(Cl)ccc1Cl	i
Cc1ccc(C(=O)NCc2nnc3ccc(-c4ccc(C)c(C)c4)nn23)s1	28.2µM*
COc1cccc(SCC(=O)c2ccc3c(c2)CCC(=O)N3)c1	i
COCCNC(=O)c1nc(-c2ccc3cc[nH]c3c2)no1	i
SMILES	KDM5B inh
COCc1nnc2n1CCC(NC(=O)c1ccn(C)n1)CC2 (centres undefined)	i
Cc1cccc(CN2CCCC(O)(CN3CCNC(=O)C3(C)C)C2=O)c1 (centres undefined)	i
CCOc1ccc(OCCSc2nnc(-c3ccccc3Cl)n2CCCOC)cc1	i
CCCC(C)NC(=O)c1cccc(C#N)c1 (centres undefined)	i
O=S(=O)(N[C@H]1CO[C@H]2[C@@H]1OC[C@@H]2Nc1nccc(C2CCCC2)n1)c1cccc2cccnc12	i
CN(C)C(=O)c1ccc(N2CCC(NCCC3=CC[C@H]4C[C@@H]3C4(C)C)CC2)cc1	i
COc1ccc(-c2ccnc3nc(C4CCC4)nn23)c(F)c1	28.2µM*
C=CCn1c(COc2ccc(C(C)(C)C)cc2)nnc1SCc1c(F)cccc1Cl	i
Cc1cccc(OCC(=O)Nc2ccc(-c3nnc4n3CCCC4)cc2)c1	i
COC[C@H]1CCCN1Cc1nc(C2(O)CCN(Cc3ccccc3O)CC2)cs1	i
CCCc1nc2nc(C)cc(Nc3c(C)cc(C)cc3C)n2n1	i
CNC(=O)c1cccc(-c2cnc3[nH]cc(CC(=O)Nc4ccccc4C)c3c2)c1	i
CN1CC(=O)N(c2ccc(Cl)cc2)Cc2c1ncnc2N1CCc2ccccc2C1	i
COc1ccc2cnn(CC(=O)Nc3ccc(Oc4ccccc4)cc3)c(=O)c2c1OC	i
Cn1cnnc1CC1CCN(c2ncc(C(F)(F)F)cc2Cl)CC1	i
COc1ccccc1CN1CCNc2cc(-c3ccnc(C)c3)ncc2C1	i
COc1cccc([C@H]2CN(C(=O)c3ccc4cc[nH]c4c3)C[C@@H]2N)c1	31.6µM*
Cc1cccc(/C=C2\Cc3ccccc3C2=O)c1	i
CC(c1nc(C(C)(C)C)no1)N1CCN(C(=O)c2ccco2)CC1 (centres undefined)	i
O=C(NCC1CC1)c1ccc2c(c1)C1(CCN(CC3CC3)C1)CN2Cc1ccccc1 (centres undefined)	28.2µM*
O=C(c1cc2ccccc2[nH]1)N1CCN(C(=O)C2CC2)CC1	i
Cc1cn2nc(-c3nc(C4CCCN(C(=O)Cc5ccsc5)C4)no3)cc2c(=O)[nH]1 (centres undefined)	i
O=C(CCCc1ccccc1)N1CCC(c2noc(-c3ccccc3)n2)C1 (centres undefined)	i
O=C(CSc1ccccc1)Nc1ccc(N2CCOCC2)c(F)c1	i
C=CCc1ccccc1OCCN(C)Cc1nc(C)ccc1O	i
SMILES	KDM5B inh
O=C(NCc1ccc(F)cc1)c1cnc(Cl)c(Cl)c1	i
O=C(NNC1CC(=O)N(c2ccccc2)C1=O)c1cccnc1 (centres undefined)	i
CN(C)c1nc2c(c(=O)[nH]1)CCN(C(=O)c1sccc1Cl)C2	i
COCC(=O)NC[C@@H]1C=C(C)[C@H](Cc2nc3ccc(C(=O)OC)cc3[nH]2)C[C@H]1C(C)C	i
Cc1nnc(-c2cc(-c3ccc(N4CCOCC4)cc3)ccn2)n1C1CCCCC1	31.6µM*
Oc1ccccc1C=Nc1ccc(Cl)c(C(F)(F)F)c1	i
COc1cc(F)ccc1-c1nc(N2CCOCC2)cc2c1CN(CC1CC1)C2=O	35.5µM*
Cc1ccn2cc(CNC(=O)c3cccc(C(F)(F)F)c3)nc2c1	i
Cc1ccc(C)c(C(=O)NCc2nnc3c(-c4nc(C5CC5)no4)cccn23)c1	25.1µM*
O=C(NCCc1c[nH]c2ccccc12)c1ccc(Cl)cc1F	i
COCc1ncc(C)n1CCNC(=O)c1ccc(C)[nH]c1=O	22.4µM*
CC1CCc2sc(C(=O)N/N=C3/CCCCc4ccccc43)cc2C1 (centres undefined)	i
Cc1ccccc1CNC(=O)Cc1n[nH]c(=O)c2ccccc12	i
CCCNc1nc2ccccc2nc1C(=O)Nc1cc(OC)ccc1OC	i
N#CC1(NC(=O)CSc2ccc3ccccc3n2)CCCC1	i
COc1ccccc1CNC(=O)Cn1ccc2cc(Cl)ccc21	i
O=C(CCc1ccccc1Br)NC1CCN(C2CC2)C1 (centres undefined)	i
CCOC(=O)COc1ccc2c(c1)O/C(=C\c1sccc1C)C2=O	i
O=C(Nc1ccccc1F)N1CCCCCC1c1nc(-c2cccnc2)no1 (centres undefined)	i
Cc1cccc(NC(=O)CSc2nc3cc([N+](=O)[O-])ccc3o2)c1	i
CC(=O)NCC(=O)N1Cc2ccccc2CC2(CCCCN2CC2CCNC2)C1 (centres undefined)	2.82µM*
O=C(O)Cn1ccc2cc(OCCc3cccc(-c4cncnc4)c3)cnc21	28.2µM*
Cn1nc(NC(=O)CSc2ccccc2)c2c(N3CCOCC3)cccc21	i
C[C@@H]1C(=O)O[C@H]2[C@H]1CC[C@@]1(C)Cc3sc(NS(=O)(=O)c4ccc(F)c(Cl)c4)nc3[C@@H](C)[C@H]21	i
COc1cccc(-c2ccnc3c(-c4ccc(F)cc4)c(C)nn23)c1	i
SMILES	KDM5B inh
COc1ccc(-c2ccnc3nc(CCc4ccccc4)nn23)c(F)c1	28.2µM*
CN(CC(=O)Nc1ccccc1)C(=O)c1cc2c(s1)CCCCC2	i
COc1cc(C)ccc1Oc1ccc(NC(=O)c2ccc3c(c2)NC(=O)CS3)cn1	i
CCc1[nH]ncc1C(=O)N[C@H]1CC[C@H](Nc2nccc(-c3ccccn3)n2)C1	12.6µM*
CN(C(=O)c1ccc(NC(=O)C2CCCCC2)cc1)c1ccccc1	i
O=C(Cn1cccc1-c1nc(-c2ccc3c(c2)OCO3)no1)NCCc1ccc(Cl)cc1	i
